# Only some compounds are listed: those with a hit (about 7.5% of all), similar ones and a draw of the others.
# Rab9 promoter act – activates the Rab9 promoter; Huh7 Rab9 promoter-luciferase reporter, luminescence, 24 h; Potency, µM (top dose mostly 9.22 µM), actives largely listed as activators; actives 2.8% (n = 320,000); AID 485297; further: nearly all actives have a fitted effect of over 60% in size
#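 Rab9 promoter-driven luciferase in stably transfected Huh7 cells; 1500 cells/well rested 2 h, exposed to compound in DMSO for 24 h at 37 °C, 5% CO2. Luminescence read 10 min after adding luciferase reagent at ambient temperature.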
# KinaseGlo FLuc – Kinase-Glo luciferase inhibition (counter-screen); Q27757; Kinase-Glo luciferase, ATP luminescence, 8 min; Potency, µM (series often up to 38.3 µM), hits mostly inhibitors; actives 0.28% (n = 200,000); AID 1379; further: nearly all actives have a fitted effect of over 60% in size
#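 Kinase-Glo luciferase light output from ATP and luciferin was measured with 10 uM ATP, within the enzyme's linear range. Buffer: 50 mM imidazole pH 7.2, 50 mM KCl, 7 mM MgCl2, 0.01% Tween 20, 0.05% BSA; luminescence read after 8 min at ambient temperature.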
# NPC1 promoter act – activators of NPC1 promoter | Huh7 NPC1 promoter luciferase reporter, 24 h | AID 485313 | actives 2.4% (n = 320,000) | Potency, µM (titrated, usually from 9.22 µM), hits mostly activators; further: nearly all actives have a fitted effect of over 60% in size
#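 Readout is luciferase luminescence, reflecting NPC1 promoter activation in stably transfected Huh7 cells after 24 h compound exposure at 37 °C in reduced-serum medium with 10% FBS.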
# ELG1 genotoxic – inducers of genotoxicity in HEK293T ELG1-luciferase cells. Potency, µM (series often up to 46 µM), usual class: activators. HEK293T ELG1-luciferase reporter, luminescence, 16 h. actives 1.3% (n = 330,000). AID 504466; further: nearly all actives have a fitted effect of over 60% in size
#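 Reporter readout depends on ELG1 protein level, which increases with genetic stress. After 16 hr compound exposure at 37 °C, luciferase activity was quantified using ONE-Glo.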
# FLuc counter – inhibits or activates purified firefly luciferase, miR-21 counter-screen; actives 6.9% (n = 360,000); purified FLuc, Km substrates, luminescence inhibition; Potency, µM (doses to about 57.5 µM), actives largely listed as inhibitors; P08659; further: nearly all actives have a fitted effect of over 55% in size
# Target sequence (P08659 whole entry, looked up): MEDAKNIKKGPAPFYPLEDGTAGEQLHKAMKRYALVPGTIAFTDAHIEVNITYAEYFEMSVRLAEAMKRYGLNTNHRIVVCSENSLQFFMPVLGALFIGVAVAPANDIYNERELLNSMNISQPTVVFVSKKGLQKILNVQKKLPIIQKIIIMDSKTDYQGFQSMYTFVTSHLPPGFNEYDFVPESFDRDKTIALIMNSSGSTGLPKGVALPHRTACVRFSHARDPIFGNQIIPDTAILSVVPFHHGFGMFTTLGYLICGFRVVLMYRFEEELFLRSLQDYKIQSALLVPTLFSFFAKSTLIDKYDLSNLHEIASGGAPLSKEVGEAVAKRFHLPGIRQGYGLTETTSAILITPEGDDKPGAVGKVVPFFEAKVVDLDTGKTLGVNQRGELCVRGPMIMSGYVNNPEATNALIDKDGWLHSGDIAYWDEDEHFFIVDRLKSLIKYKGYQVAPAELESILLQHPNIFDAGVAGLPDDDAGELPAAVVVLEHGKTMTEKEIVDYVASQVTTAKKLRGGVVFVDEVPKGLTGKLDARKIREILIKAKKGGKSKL
#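 Biochemical qHTS of compounds, final roughly 60 µM downward over six points, against 10 nM purified firefly luciferase using Km concentrations of substrates (10 uM D-luciferin, 10 uM ATP) in Tris acetate pH 7.5 buffer; luminescence output.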
# SMN2 splice enh – enhancers of SMN2 splice variant expression; HEK293 SMN2-luciferase splicing reporter, luminescence, 30-36 h; Potency, µM (titrated, usually from 46.1 µM), most hits filed as activators; actives 2.8% (n = 210,000); AID 1458; further: nearly all actives have a fitted effect of over 55% in size
#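 qHTS luciferase splicing reporter: luminescence rises when SMN2 exon 7 is included in transfected HEK293 cells. Compound exposure lasted 30-36 h at 37C, with 4.5 mM final sodium butyrate as control, followed by a ONE-Glo read.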
# Numbers stand for hits; 0 = inactive; ? = inconclusive; - = not tested or not shown; [ ] = another dose, or the depositor's remark. The call rests on the fitted dose curve; in most records, active means well fitted curve in the direction sought with a large enough effect; inconclusive means small, poorly fitted or top-dose-only effect, or another doubt; inactive means no such curve, though single readings can be large; an effect the other way counts as inactive or inconclusive.
SMILES,Rab9 promoter act,KinaseGlo FLuc,NPC1 promoter act,ELG1 genotoxic,FLuc counter,SMN2 splice enh
CCc1ccc(Nc2nc(C)cc(C)n2)cc1,5.01µM,-,?,?,12µM,-
CC(=O)OC(C)[C@H]1CC[C@H]2[C@@H]3CC[C@H]4C[C@@H](OC(C)=O)CC[C@]4(C)C3=CC[C@]12C (stereo not given in full),0,-,0,0,0,-
C[C@@H]1NS(=O)(=O)[C@H]2C[C@@H]3C=C[C@]2(O3)[C@H]1OC(=O)Nc1ccc(C(F)(F)F)cc1[N+](=O)[O-],0,-,0,0,0,-
NC(=O)C1CCN(Cc2ccc(OCc3ccccc3)cc2)CC1,?,-,2.51µM,?,15.1µM,-
O=c1nc(NCc2ccco2)sc2ncccc12,0,0,0,0,0,-
Cc1ccc2nc(-c3ccc(NC(=O)COc4ccc(Br)cc4Br)cc3)sc2c1,-,-,-,-,2.1µM,2.8µM
CCN1CCN(C(=O)CNC(=O)c2nn(-c3ccc(OC)cc3)c(=O)c3ccccc23)CC1,0,-,0,0,4.78µM,-
CCOCCn1c(=O)c2c(nc3n2CCCN3CCc2ccccc2)n(C)c1=O,0,-,0,0,0,-
CCCN1C(=O)c2ccc(C(=O)Nc3cc(C)ccc3O)cc2C1=O,?,-,2.24µM,?,3.38µM,-
Cc1cc(C(=O)CSc2nnnn2C)c(C)n1Cc1ccco1,2.8µM,-,2.8µM,?,13µM,-
CN1CCN(c2ccc(NC(=O)c3cccs3)cc2)CC1,0.562µM,0,3.16µM,?,12µM,11.2µM
C=CCNC1=C2C[C@@H](C)C[C@H](OC)[C@H](O)[C@@H](C)/C=C(\C)[C@H](OC(N)=O)[C@@H](OC)/C=C/C=C(\C)C(=O)NC(=CC1=O)C2=O,-,0,-,-,-,-
C=CCn1c(SCCNC(C)=O)nc2cc(-c3ccccc3)sc2c1=O,0,-,0,0,?,-
COc1ccc(CC(=O)NCc2csc(-c3cccs3)n2)cc1OC,0,-,0,0,0,-
O=C(NNC(=O)c1cc(-c2ccncc2)nc2ccccc12)Nc1ccc(F)cc1,0,-,0,0,?,-
c1ccc(CSCc2ccccc2)cc1,0,-,0,0,0,0
CCc1cccc(CC)c1NS(=O)(=O)c1ccc2c(c1)CCN2C(=O)C1CC1,-,-,-,-,0,0
Cc1ccc(-c2cc(C(=O)NN3CCOCC3)c3cc(Br)ccc3n2)o1,0,0,0,0,?,0
COCC(=O)Nc1nc2ccc(S(C)(=O)=O)cc2s1,0,0,0,0,?,0
CC(Sc1nnc(-c2cccnc2)n1N)C(=O)Nc1ccc2c(c1)OCCO2 (stereo not given),0,-,0,0,0,-
COc1ccc(CCNC(=O)COC(=O)c2cccs2)cc1,0,-,0,0,0,-
Cc1cc(C(=O)CSc2ncccn2)c(C)n1Cc1ccco1,0.56µM,0,1µM,?,3µM,3.5µM
Cc1cc(/C=C2/C(=O)NN(c3ccccc3)C2=O)c(C)n1-c1cccc(O)c1,3.5µM,0,1.6µM,?,0.13µM,0
CN(C)/C=C/C(=O)c1cnc(-c2ccc(Cl)cc2)s1,0.501µM,0,1µM,?,2.69µM,10µM
CC(=O)Nc1cccc(C(=O)OCC(=O)Nc2ccc(Cl)cn2)c1,0,-,0,0,?,-
SMILES,Rab9 promoter act,KinaseGlo FLuc,NPC1 promoter act,ELG1 genotoxic,FLuc counter,SMN2 splice enh
COc1ccccc1C(=O)Nc1ccc2c(c1)CCCN2C(=O)c1cccs1,0,-,0,0,17µM,-
CCOC(=O)CSc1nc2ccccc2c(=O)n1-c1cccc(C)c1,-,-,-,-,0,0
NNC(=O)c1cccc(COc2ccc3c(c2)CCC3)c1,0.32µM,0,0.22µM,?,2.4µM,0.4µM
CCOc1ccc(NC(=O)Cn2c(=O)n(CC(=O)NCc3ccccc3Cl)c(=O)c3sccc32)cc1,-,-,-,-,0,0
CCN(CCO)c1nc(N2CCCCC2)c2cnn(C)c2n1,0,-,0,0,0,-
COc1cccc(N/C(C)=C/C(=O)c2ccc(Br)cc2)c1,?,0,?,?,5.36µM,17.8µM
COC(=O)C(Cc1ccc(O)cc1)NC(=O)c1ccccc1 (stereo not given),0,0,0,0,19µM,0
COc1ccc2nc(/N=C/c3cccc(OC)c3O)sc2c1,?,-,0,?,0.95µM,-
COc1ccc(S(=O)(=O)Nc2cccc(-c3ccc(N4CCC(C)CC4)nn3)c2)c(OC)c1,-,-,-,-,2.7µM,-
CCCc1nnc(NC(=S)Nc2ccccc2)s1,2.51µM,0,?,?,?,?
CCOC(=O)C1CCN(C(=O)c2cc(COc3ccc(OC)c4ccccc34)on2)CC1,3.5µM,-,?,?,15µM,-
COC(=O)CNc1c(-c2ccccc2)nc2ccc(Br)cn12,?,0,?,?,7.57µM,0
Cc1ccc(Nc2ccc(C(=O)O)cc2N)cc1,0[1.84 µM],0,?,?,5.36µM,?
COc1ccccc1CN(C)C(=O)CN1C(=O)c2ccccc2C1=O,0,-,0,0,0,-
Cc1cc(C(=O)COC(=O)c2ccc(Br)o2)c(C)n1C,0,0,0,?,8.5µM,0
CCOC(=O)C1CCCN(C(=O)c2cn(CC)c3ccc(S(=O)(=O)N4CCCC4)cc3c2=O)C1 (stereo not given),0,0,0,0,0,0
O=C(COC(=O)c1cc(S(=O)(=O)N2CCCCC2)ccc1N1CCOCC1)c1ccc(F)cc1,0,-,0,0,0,-
CSc1nnc(-c2ccccc2)o1,0,0,0,0,0,0
O=C(O)c1ccc(-c2nc(-c3ccc(Cl)cc3)cs2)cc1,0.32µM,0,?,0,0.95µM,4.5µM

# Bioassay records from PubChem.
